From PubChem BioAssay AID1508602 (The Scripps Research Institute Molecular Screening Center, 2020) come the findings set out here.

The structures appear in SMILES notation. The whole screen tested about 650,000 compounds, of which about 6,800 (1%) were called active. What follows is part of a selection rich in actives, with near analogues and random picks from the rest. Values without a mark were called inactive. Cut-off read from the data, not from the text of the source: active = activation above about 4.9%; inactive = the rest.

In the assay the target is G-protein coupled receptor 151 (Homo sapiens) (UniProt Q8TDV0). Put plainly: activates the human receptor GPR151, primary screen, cell-based, PathHunter beta-arrestin, luminescence (AID 1508602).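 Note: 0% = median of compound wells and 100% = cells with positive control.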 Conditions: PathHunter beta-arrestin GPR151 cells, at 11.2 µM, stronger effect = higher value.
Sequence of G-protein coupled receptor 151 (Homo sapiens) (Q8TDV0 whole entry, looked up): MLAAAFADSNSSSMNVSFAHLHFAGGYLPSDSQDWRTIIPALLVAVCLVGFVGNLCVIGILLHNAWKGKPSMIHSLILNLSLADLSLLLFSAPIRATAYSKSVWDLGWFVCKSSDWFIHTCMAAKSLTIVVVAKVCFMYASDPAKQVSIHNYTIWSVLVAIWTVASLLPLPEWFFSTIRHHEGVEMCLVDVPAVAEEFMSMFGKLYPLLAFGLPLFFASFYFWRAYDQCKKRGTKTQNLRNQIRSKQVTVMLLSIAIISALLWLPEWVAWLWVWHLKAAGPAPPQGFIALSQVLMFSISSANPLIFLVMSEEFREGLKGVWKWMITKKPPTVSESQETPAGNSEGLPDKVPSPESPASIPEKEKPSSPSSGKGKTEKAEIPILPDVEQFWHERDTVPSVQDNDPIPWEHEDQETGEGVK
Take `COc1ccc(/C=N/NC(=O)CN(C)C(=O)c2ccccc2)cc1`: the activation is -1.44%. The figure for `O=C(Nc1cccc(Oc2ccc(C(=O)O)c(C(=O)O)c2)c1)c1cccs1` is -1.23%.

As for `COc1ccc(NC(=O)CSc2nc(=O)n(CCCN(C)C)c3c2CCC3)cc1OC`, the activation is -0.304%. `CCOC(=O)c1c(NC(=O)CSc2nc3ccccc3[nH]2)sc2c1CCC2`: the activation is -0.467%. The result for `CCOC(=O)c1cnc2c(C)cc(Cl)cc2c1Nc1cccc([N+](=O)[O-])c1` reads -1.43%; that for `COc1cc(Nc2ccc(-n3cc(CC(=O)NCCCN4CCCC4=O)c4ccccc43)nn2)cc(OC)c1OC`, -1.03%.

As to `NC(=O)CN(c1ccccc1)S(=O)(=O)c1ccccc1[N+](=O)[O-]`, the activation was 0.204%.

For the molecule `Cc1nnc(SCC(=O)Nc2cccc(Cl)c2)[nH]c1=O`, the activation was 0.326%. As to `O=C(Nc1ccc(F)c(Cl)c1)/C(=C/c1cccc([N+](=O)[O-])c1)NC(=O)c1cccs1`, the activation is 0.762%. The result for `O=C(CSc1ccc(F)cc1)Nc1ccccc1-c1nc2ccccc2s1` reads -0.819%; that for `O=C(Cc1ccccc1)N/N=C/c1ccc([N+](=O)[O-])cc1`, -0.27%; that for `CC(C)c1nc(CNC(=O)Cn2nnnc2CN2C[C@@H](C)O[C@@H](C)C2)cs1`, 0.432%. The figure for `Cc1nc(C)c(-c2csc(Nc3ccc(Br)cc3)n2)s1` is -0.252%; for `COc1ccc(NC(=O)CCN2CCN(C=O)CC2)cc1` it is -1.28%; for `O=CN1CCN(CCC(=O)Nc2ccccc2)CC1` it is 5.13% (active). Consider `COc1ccc(OC)c(NC(=S)Nc2ccccn2)c1`, for which the activation is 9.49% (active). The figure for `COCCOC(=O)C1=C(N)OC2=C(C(=O)CC(C)(C)C2)C1c1ccc(F)c(F)c1` (centres undefined) is 0.277%; for `COC(=O)c1ccc(Nc2nc3c(s2)CCc2ccccc2-3)cc1` it is 1.88%; for `CC12CCC(C(=O)Nc3cc(Cl)ccc3Cl)(CC1=O)C2(C)C` (centres undefined) it is -0.262%. The result for `O=C(COc1ccc(S(=O)(=O)NCCc2ccccc2)cc1)NC1CC1` reads 5.83% (active); that for `O=C(CCC1=NS(=O)(=O)c2ccccc2N1)N1CCN(c2ccccc2)CC1`, 0.684%. Regarding `O=C1NC(=O)c2cc(N3C(=O)c4cccc([N+](=O)[O-])c4C3=O)ccc21`, the activation was -0.912%. As to `COc1ccc(OC)c(S(=O)(=O)Oc2ccc(Cl)c3cccnc23)c1`, the activation is 12.1% (active).

Regarding `Cc1cc(C)c2c(=O)[nH]c(SCC(=O)c3ccc(F)cc3)nc2n1`, the activation was 3.2%. With `O=C(NCCO)c1cnc(NC2CCN(Cc3ccccc3)CC2)s1`, the activation was 7.19% (active).

In the case of `COc1nc(Nc2ccccc2)nc(-c2ccc(C(=O)NC3CC3)cc2)n1`, the activation is 0.979%. The figure for `Cc1ccc(NC(=O)c2c[nH]c(=O)[nH]c2=O)cc1S(=O)(=O)N1CCCCC1` is -0.749%. The figure for `CCC(Cc1ccccc1)NC(=O)c1ccco1` (centres undefined) is 0.495%; for `CCOC(=O)C1CCN(C(=O)CN2C(=O)c3cccnc3Oc3ccc(C)cc32)CC1` it is 2.66%. In the case of `CCN(CC)C(=O)C1CCCN(c2ncc(C)c(Nc3ccc(N4CCOCC4)cc3)n2)C1` (centres undefined), the activation was 0.13%. The result for `CSCCC(NC(C)=O)C(=O)OCC(=O)Nc1nnc(C(C)C)s1` (centres undefined) reads -1.34%.

For `O=C(O)COc1ccc(NC(=O)/C=C/c2ccco2)cc1`, the activation was 3.09%. The result for `Cc1c2cnn(CC(=O)NCC(C)c3ccccc3)c(=O)c2c(C)n1Cc1ccccc1` (centres undefined) reads -0.872%; that for `Cc1ccc(/C=C2/C(=O)NC(=O)N(c3ccccc3)C2=O)cc1[N+](=O)[O-]`, 7.87% (active); that for `Cc1sc(NC(=O)CN(C(=O)c2cccc(F)c2)C2CCCC2)c(C(N)=O)c1C`, 0.439%. The figure for `CC/C(Cc1ccccc1)=N\NC(=O)c1ccccc1` is -1.22%; for `CC(C)n1nccc1-c1nnc(NC(=O)Cc2ccc(F)cc2)o1` it is 3.52%; for `CCCCN1C(=O)S/C(=C\c2ccc(O)c([N+](=O)[O-])c2)C1=O` it is -1.5%. The figure for `CCCCOc1ccc(S(=O)(=O)NC2CCCCC2)cc1` is -1.26%. Consider `COc1ccc(NC(=O)CCC(=O)N/N=C/c2ccccc2Cl)cc1`, for which the activation was 0.396%. The figure for `CCCCc1ccc2c(N)c(C(=O)Nc3ccc(C(=O)O)cc3)sc2n1` is -1.27%; for `Cc1ccc(S(=O)(=O)N/N=C/c2ccc(N(C)C)c(Br)c2)cc1` it is -1.16%. The figure for `CCN(CC)S(=O)(=O)c1ccc(N2CCCC2)c(NC(=O)c2ccc([N+](=O)[O-])o2)c1` is 5.27% (active); for `CCN(CC)C(=O)C1c2ccccc2C(=O)N(CCOC)C1c1c[nH]c2ccccc12` (centres undefined) it is -0.555%; for `c1ccc(CSc2ncnc3sc4c(c23)CCCC4)cc1` it is 3.13%. The figure for `O=C1c2ccccc2C(=O)C1(Nc1ccc(-c2ccccc2)cc1)c1ccccc1` is 0.902%.

Consider `CC(=O)c1ccc(NC(=O)c2ccc(CN(c3ccc(C)c(C)c3)S(C)(=O)=O)cc2)cc1`, for which the activation was 5.09% (active). For `O=[N+]([O-])c1ccc2ncnc(Nc3cccc(C(F)(F)F)c3)c2c1`, the activation is 5.31% (active). The result for `O=C(CN1C(=O)NC2(CCCCCC2)C1=O)Nc1ccc(S(=O)(=O)N2CCCC2)cc1` reads 1.73%.

Regarding `O=[N+]([O-])c1ccc(OCc2nnc(SCCN3CCOCC3)n2-c2ccccc2)cc1`, the activation was 0.574%. As to `CN1CCN(c2ccc(-c3nc4ccc(C(=O)NCc5nc6ccccc6[nH]5)cc4s3)cc2)CC1`, the activation was 7.98% (active). The figure for `O=C(/C=N/Nc1ccc([N+](=O)[O-])cc1[N+](=O)[O-])c1ccco1` is 0.644%. The figure for `Cc1cc(=O)[nH]c(SCC(=O)Nc2ccccn2)n1` is 0.382%; for `Cc1cc2c(cc1C)NC(CC(=O)Nc1ccc(Cl)cc1Cl)C(=O)N2` (centres undefined) it is -1.58%; for `COc1ccc(CCn2c(-c3ccc(S(=O)(=O)N4CCOCC4)cc3)csc2=Nc2cccc(C(F)(F)F)c2)cc1OC` it is 0.281%. Regarding `Nc1c([N+](=O)[O-])cc(Br)c2nsnc12`, the activation is 0.283%. The result for `COc1ccccc1C1C(C(N)=O)=C(C)Nc2nc(CCCO)nn21` (centres undefined) reads 7.86% (active); that for `O=C(CSc1ccc(F)cc1)Nc1nccs1`, -0.169%; that for `CCC(C(=O)N1CCCCC1)n1c(C)c2cnn(-c3ccccc3)c(=O)c2c1C` (centres undefined), 5.32% (active). The result for `Cc1[nH]n(-c2nc3c(c(=O)[nH]2)CCCC3)c(=O)c1CCO` reads -1.77%; that for `O=C(Nc1ccc2c(c1)OCO2)C(c1ccccc1)N(Cc1ccccc1)Cc1ccccc1` (centres undefined), -0.714%.

In the case of `CCOC(=O)c1ccc(NC(=O)c2ncn(-c3ccccc3)n2)cc1`, the activation was 5.91% (active). Turning to `COc1cccc(/C=C(\C#N)c2nc3ccc(C)cc3[nH]2)c1OC`, the activation is 13.2% (active). The figure for `COc1cc2ccccc2cc1C(=O)Nc1nc2ccc3ccccc3c2s1` is -1.09%; for `Cc1cc(NC(=O)CSc2nc(=O)cc(N)n2-c2ccc(F)cc2)no1` it is -0.189%; for `Cn1ncc2c(Nc3cccc4ccccc34)ncnc21` it is 2.47%.

As to `Cc1cccc(C(=O)Nc2ccc(C(=O)Nc3ccc(C(=O)Nc4ccccc4C)cc3)cc2)c1`, the activation is 2.61%. The result for `COc1ccccc1NC(=O)C1CC12CCN(Cc1cccc(OCCO)c1)CC2` (centres undefined) reads -0.488%; that for `CC(=O)C1=C(O)C(=O)N(CC#N)C1c1ccc(F)cc1` (centres undefined), -0.438%. The figure for `CC1CCN(c2nc3ccc(C(=O)NCCCOC(C)C)cc3s2)CC1` is -0.0522%; for `Nc1nc(NC(=O)/C=C/c2ccccc2)nn1-c1ccccc1` it is 0.0795%.

Take `COc1ccc(C(=O)NNC(=O)c2ccccc2[N+](=O)[O-])cc1OC`: the activation is -0.216%. As for `CC(C)(C)C(=O)/C=C/c1ccccc1O`, the activation was 0.824%. The figure for `CCOC(=O)c1cnc2c(OC)cccc2c1Nc1ccc(Oc2ccccc2)cc1` is -0.414%.

Take `CCOC(=O)N1CCN(Cc2nc3c(c(=O)n(C)c(=O)n3C)n2CC(C)C)CC1`: the activation is -1.33%. The figure for `O=C(Nc1ccc2oc(-c3ccccc3F)nc2c1)c1cc(I)ccc1Cl` is -1.58%. `C(=N\N1CCN(c2ccccn2)CC1)/C1=C(N2CCOCC2)C(=C/c2ccccc2)/CC1`: the activation is 6.77% (active). The result for `COC(=O)c1ccc2c(=O)n(CCN3CCOCC3)c(SCc3cc(C(C)=O)ccc3OC)nc2c1` reads -0.152%; that for `COc1ccc(CON2C(=O)c3ccccc3C2=O)cc1Cl`, -1.06%. Consider `O=[N+]([O-])c1ccc(Oc2ccc(Cl)c3cccnc23)c(Cl)c1`, for which the activation was 0.725%.

With `O=C(O)c1c(CNC2CCCCC2)c2ccccc2n1Cc1ccc(Cl)cc1`, the activation was -0.235%.

`O=C(c1ccccc1)N1CCCCC(Sc2ncnc3sc4c(c23)CCCC4)C1=O` (centres undefined): the activation is 5.26% (active). The figure for `COc1cc(C=O)ccc1OCCOc1ccc(C=O)cc1OC` is -1.4%; for `O=C(Nc1ccc(Cl)cc1F)c1ccc(SCC(=O)N2CCCCC2)c([N+](=O)[O-])c1` it is 2.3%; for `O=C(O)C1CC=C(Cl)CC1C(=O)Nc1cccc([N+](=O)[O-])c1` (centres undefined) it is -0.78%. The figure for `Cc1ccc(N2C(=O)CC(N3CCN(C(c4ccccc4)c4ccccc4)CC3)C2=O)c(Br)c1` (centres undefined) is -0.0796%.

As for `Cc1ccc(C)c(NC(=O)CN(c2cccc(C)c2C)S(C)(=O)=O)c1`, the activation is 0.883%. The figure for `COc1cc(C2C(C#N)=C(N)Oc3c2c(C)nn3-c2ccccc2)ccc1OCC#N` (centres undefined) is 0.152%; for `CSc1nc2sccn2c(=O)c1C(=O)NC(C)CO` (centres undefined) it is -0.408%. The figure for `c1cnc(N2CCN(Cc3cccc4ccccc34)CC2)nc1` is 0.32%; for `O=C(CC12CC3CC(CC(C3)C1)C2)Nc1ccc2oc(=O)ccc2c1` it is 6.05% (active). Take `CCOC(=O)Cc1csc(NC(=O)c2ccc(NC(=O)CC)cc2)n1`: the activation was -0.289%. The figure for `c1cncc(Nc2nc(NC3CC3)c3ncn(C4CCCCC4)c3n2)c1` is 11.5% (active); for `COC(=O)NCCOc1ccc(C(C)(C)C)cc1` it is 0.726%.
